Reference: the supplement of paper PMC6555819

The sequences below were run on VDR:RXRa (NR concentration 270 nM, RXRa partner concentration 90 nM) (assay: PBM binding z-score (relative to random genomic background probes); higher = stronger binding; sequences stand for … in GC…GCGATTGACAGCGTAGAATGAAGG).
Method: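 Protein-binding microarray (Agilent 4x180K custom design, double-stranded 60-nt probes: 5' GC cap, 34-nt variable region, 24-nt constant primer region; full probe sequence given). Purified or IVT nuclear receptor:RXRα heterodimers (3:1 NR:RXRα, mostly 270:90 nM) or homodimers were incubated for 1 h in PBS with 2% milk and no ligand, then detected with Alexa488 antibodies. Fluorescence from o1-orientation probes (~5 replicates averaged) was converted to z-scores against 500 random hg19 background probes. Variable regions are seed direct-repeat (DR0–DR5) sites, all their single-nucleotide variants and half-site ablations.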

Question: How did the PBM binding z-score turn out when CCTACTGGGGCAAAAAGGTCATTGATGCCGATAA was run?
Answer: 5.42

Question: For GATACAGGGTCAGCTAGAGGCCAAAGTATGGAAA, which PBM binding z-score is on record?
Answer: 4.26

Question: Which PBM binding z-score does the source give for TCATATAGGTAAAGGTGAAAGTGGAACGATATGA here?
Answer: 1.05

Question: With AGTCAAAGTTCACTAGGTAACGTGAGATTCAGCT as the sequence, how does the PBM binding z-score read?
Answer: 3.88

Question: With CCTACTGGGCCATCAGGTCATTAATATCAACGTT as the sequence, how does the PBM binding z-score read?
Answer: 1.49

Question: How did the PBM binding z-score turn out when TCGAGTAGGTTACCAATGGGGCATTCAACTTTCT was run?
Answer: 0.521

Question: CCTGCTAGCTCATGGTCAGCTAATCTACAGTATG was tested. Which PBM binding z-score did it give?
Answer: -0.366

Question: Which PBM binding z-score does the source give for GGAACGAGGGCATTCGATTTGATAGCATGGCGAT here?
Answer: 1.73

Question: CCTACTTGGCCAAAAAGGTCATTGATGCCGATAA was tested. Which PBM binding z-score did it give?
Answer: 4.82

Question: How did the PBM binding z-score turn out when CCTTACGGGTCAAGGATATAGCACGGGTGGTACG was run?
Answer: 2.65

Question: GCGACTGGGACATCAGCAGGTTACCATAACTTAA was tested. Which PBM binding z-score did it give?
Answer: -0.302

Question: Which PBM binding z-score does the source give for GGAACGCGGGCAAAGTTGATAGCATCTGTCGACG here?
Answer: -0.564

Question: Which PBM binding z-score does the source give for GCTTACGGGTCGAAGGTTATAGCATGAATAGAAT here?
Answer: 2.02

Question: Which PBM binding z-score does the source give for TTACCAAGGTGAAGGTCATTGATCCCTCTGTAGA here?
Answer: 3.43

Question: With CAGCCTATGTCAGGGCCAGTATAGGAGGAACGTT as the sequence, how does the PBM binding z-score read?
Answer: -0.493

Question: With GTACCAAGGGGAATAGGTCGTTGATGAGTAGGCG as the sequence, how does the PBM binding z-score read?
Answer: 0.104

Question: How did the PBM binding z-score turn out when AGTCAACGTTCATCTAGGTAACGTAAGATATGCT was run?
Answer: -0.0927

Question: CTTACTGGGCCACGAAAGGTCATTGATTCAGTGA was tested. Which PBM binding z-score did it give?
Answer: 4.64

Question: How did the PBM binding z-score turn out when AGTCAAAGTTCATCTAGGTAACGTAAGATATGCT was run?
Answer: 4.59

Question: How did the PBM binding z-score turn out when TAGCCTAGGTCATTTAGGGGCCAGTATAGAAAGC was run?
Answer: 3.03

Question: With TCACCAAGGTGAAGGTCGTTGATCCCTCTGTAGA as the sequence, how does the PBM binding z-score read?
Answer: 1.34

Question: With CAAACTAGGTCAAAGAGGTCAAAGTCCGTGCGTA as the sequence, how does the PBM binding z-score read?
Answer: 7.75

Question: How did the PBM binding z-score turn out when GCTTGTAGATCAAGTTTAAGAAAGACTAAGCTAA was run?
Answer: -0.096

Question: How did the PBM binding z-score turn out when CGAACGAGGGCATGAATTGATAGCAAATGCCGAT was run?
Answer: 0.33

Question: CCTCCTGGGCCATTCAGAGGTCATTGATCATATG was tested. Which PBM binding z-score did it give?
Answer: 3.97

Question: With TAGCCTAGGTCATGGGACAGTATACCACGCGAAC as the sequence, how does the PBM binding z-score read?
Answer: 2.17

Question: How did the PBM binding z-score turn out when AGAAGGAGGTTAAGATCAGGGAAACAGAATACAT was run?
Answer: 0.978

Question: For TGTCAAAGTTCAAAGGGAACGTAAGTATCCACAC, which PBM binding z-score is on record?
Answer: 4.92

Question: ACTAGCAGGCCAAGTTTGGGTCAGTCAAACAAAG was tested. Which PBM binding z-score did it give?
Answer: 0.056

Question: For TCAGACAGGTGAAGATAACTCAGGTACGCAGTCG, which PBM binding z-score is on record?
Answer: 0.709

Question: With CCTACTGGGCCAAAAAGGTCAATGATGCCGATAA as the sequence, how does the PBM binding z-score read?
Answer: 4.18

Question: With AGAATTAGGTTATTAAGATCAGGGAATTGCGGTC as the sequence, how does the PBM binding z-score read?
Answer: 0.835

Question: With CCGACTGGGGCAGAAGGGTTACCATACCATCCGG as the sequence, how does the PBM binding z-score read?
Answer: 0.121

Question: For GATACAGGGTCAAGGCGAGAGTACGCGTATTGAT, which PBM binding z-score is on record?
Answer: 4.4

Question: Which PBM binding z-score does the source give for CCTTTCGGGTCAAGGTTATAGCACGGGTGGTACG here?
Answer: 3.79

Question: CGAGCTAGGTCATTGACAGGACAGTGAATAGTAA was tested. Which PBM binding z-score did it give?
Answer: 2.04

Question: TGAATGAGGGTATAAGATCAGGGAACGTTGCAAA was tested. Which PBM binding z-score did it give?
Answer: 0.217

Question: How did the PBM binding z-score turn out when CGTCCAAGGTCAGAGGAGGTCAGTGAAGACAGAT was run?
Answer: 5.98

Question: ATATGTAGGTCACATCCGGGTCATTCAGGCTATG was tested. Which PBM binding z-score did it give?
Answer: 6.03

Question: Which PBM binding z-score does the source give for TAGCCTAGGTCAGATCGGGCCTGTATACGCTATA here?
Answer: 0.0712
